D2 PAM-1: Beta-Arrestin HTS for Positive Allosteric Modulators of the Human D2 Dopamine Receptor: Potentiators | potentiation, % (test concentration not listed) | AID 624464, 2012 | DiscoveRx D2 beta-arrestin cells, luminescence, 90 min; 100% = 57 uM dopamine signal | D(2) dopamine receptor (Homo sapiens), P14416 | 360,000 compounds, 0.23% hits; in the data active = potentiation above about 50%; inconclusive = mostly about 30% to 49%
Target sequence (P14416 whole entry, looked up): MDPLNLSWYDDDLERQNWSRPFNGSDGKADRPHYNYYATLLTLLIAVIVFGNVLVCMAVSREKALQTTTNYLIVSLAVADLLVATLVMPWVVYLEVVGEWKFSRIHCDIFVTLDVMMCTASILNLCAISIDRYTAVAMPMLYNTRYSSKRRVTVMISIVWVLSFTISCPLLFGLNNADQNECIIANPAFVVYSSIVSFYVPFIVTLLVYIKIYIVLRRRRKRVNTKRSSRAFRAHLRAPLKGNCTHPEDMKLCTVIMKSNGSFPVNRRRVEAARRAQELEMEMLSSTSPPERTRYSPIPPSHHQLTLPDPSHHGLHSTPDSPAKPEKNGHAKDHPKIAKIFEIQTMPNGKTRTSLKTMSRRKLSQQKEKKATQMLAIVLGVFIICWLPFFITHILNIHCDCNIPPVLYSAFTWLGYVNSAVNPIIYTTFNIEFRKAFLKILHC
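PathHunter beta-arrestin assay in DiscoveRx D2 cells. Compounds were added with an EC20 of dopamine (50 nM final) for 90 min at 37 deg C. Luminescence was read 1 h after detection reagent, with 57 uM dopamine as the EC100 control.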
D2 ag-1: HTS Assay for Allosteric Agonists of the Human D2 Dopamine Receptor: Primary Screen for Agonists. D(2) dopamine receptor (Homo sapiens), P14416. HEK293 T-REx D2 cells, calcium flux agonist mode. activation, % at 2 µM. 340,000 compounds, 0.53% hits;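 active = activation over 3 SD above normal in the single-dose calcium agonist read, cut at about 30% in these data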
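Agonism is scored from calcium flux in a force-coupled, inducible HEK293 cell line expressing D2, read kinetically for 180 s after compound addition against dopamine controls.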
D2 PAM-2: HTS Assay for Positive Allosteric Modulators of the Human D2 Dopamine Receptor: Primary Screen for Potentiators | D(2) dopamine receptor (Homo sapiens), P14416 | HEK293 T-REx D2, calcium flux, EC20 dopamine potentiation | potentiation, % at 10 µM | 340,000 compounds, 0.34% hits;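 active = potentiation over 3 SD above the plate norm, cut at about 30% in these data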
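Primary screen. Calcium kinetics in induced HEK293 T-REx D2 cells: compound pre-addition 180 s, EC20 dopamine, 180 s more.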
D2 ag-2: Beta-Arrestin HTS for Positive Allosteric Modulators of the Human D2 Dopamine Receptor: Agonists; DiscoveRx PathHunter D2 beta-arrestin, luminescence, 90 min; 100% = 57 uM dopamine signal; activation, % (concentration not given with the values); 360,000 compounds, 0.084% hits; in the data active = activation above about 40%; inconclusive = between about 15% and that limit
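Agonist mode: compounds alone added to overnight-plated D2 PathHunter cells for 90 min at 37 C, with 57 uM final dopamine (EC100) defining full response. Beta-arrestin recruitment detected by chemiluminescent reagent, read after 1 h at ambient temperature.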
D2 antagonist: HTS Assay for Allosteric Antagonists of the Human D2 Dopamine Receptor: Primary Screen for Antagonists; HEK293 TREx D2 cells, calcium flux, dopamine EC80; inhibition, % at 10 µM; 340,000 compounds, 2% hits; in the data active = inhibition above about 30%; inactive = below that, where a call was filed
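Tetracycline-induced HEK293 T-REx cells expressing D2 force-coupled to calcium signalling were dye-loaded, exposed to compound for 180 s, then challenged with an EC80 of dopamine; calcium flux was followed kinetically for a further 180 s.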
Of the large screens only hits and unclear results are named; the others gave an inactive call; ! = repeats disagree. Only some compounds are listed: those with a hit (about 2.4% of all), similar ones and a draw of the others.

Cc1ccc(C)c(OCCC(=O)NNC(=O)c2ccccc2)c1	none
Oc1cccc(Nc2nc(N3CCOCC3)nc(N3CCOCC3)n2)c1	D2 antagonist 36
OC(COc1ccccc1)CN1CCC(Cc2ccccc2)CC1 (centres undefined)	D2 antagonist 74.4
Cn1c(C(=O)N2CCN(Cc3ccc4c(c3)OCO4)CC2)cc2sccc21	D2 antagonist 99.7
Cc1ccc(S(=O)(=O)CCN2CCN(c3ccccc3)CC2)cc1	D2 antagonist 30
Cn1c(=O)c2c(SCC(=O)N3CCCc4ccccc43)nc(C3CC3)nc2n(C)c1=O	D2 antagonist 35
CCOC(=O)c1ccc2nc(C)cc(Nc3ccc(OC(C)C)cc3)c2c1	none (no result: D2 PAM-1, D2 ag-2, D2 antagonist)
O=C(CCN1C(=O)c2ccc([N+](=O)[O-])cc2C1=O)Nc1cccc(O)c1	D2 PAM-1 63, D2 ag-2 inconclusive
COc1ccc(/C=C\C(=O)O[C@@H]2C(O)C(O[C@@H]3OC(C)[C@H](O[C@@H]4OCC(O[C@H]5O[C@H](CO)[C@@H](O)C(O)C5O)C(O)C4O)C(O)C3O)[C@H](OC(=O)[C@]34CCC(C)(C)C[C@@H]3C3=CCC5[C@@]6(C)CC(O)C(O[C@@H]7OC(CO)C(O)[C@H](O)[C@H]7O)[C@@](C)(C(=O)O)C6CC[C@@]5(C)[C@]3(CO)CC4)O[C@H]2C)cc1 (some centres undefined)	none (no result: D2 ag-1, D2 PAM-2, D2 antagonist)
COc1ccccc1N1CCN(CCCNC(=O)c2nnc(Cc3c(F)cccc3Cl)o2)CC1	none (no result: D2 PAM-1, D2 ag-1, D2 ag-2, D2 antagonist)
CCn1c(C(=O)Nc2cc(C)cc(C)c2)cc2sc(Cl)cc21	none (no result: D2 PAM-1, D2 PAM-2, D2 ag-2, D2 antagonist)
CCC(=O)Nc1cc2c3c(c1)CCN3C(=O)CC2	D2 antagonist 32.9
CCOC(=O)C1CCCN(C(=O)c2ccc(F)c(Cl)c2)CC1 (centres undefined)	none (no result: D2 ag-1, D2 PAM-2, D2 antagonist)
O=C1/C(=C\c2cc([N+](=O)[O-])ccc2O)SC(=S)N1Cc1ccc(Cl)cc1	D2 ag-1 89.5
O=C(NNC(=O)c1ccc(F)cc1F)c1ccc2c(c1)OCO2	D2 antagonist 37
CC(C)OC(=O)c1ccc(N2CCN(c3ccc(F)cc3)CC2)nc1	none
CC(=O)Nc1ccc(Oc2ccc(-c3noc(C)n3)cc2)cc1	none
CCN(CC)c1ccc(/C=C2\C(=O)c3ccc(C(=O)O)cc3C2=O)cc1	D2 ag-1 109.9, D2 antagonist 54.4
CCOc1ccc(OCC)c(NC(=O)c2nnn(CC(=O)Nc3ccc(C)cc3C)c2N)c1	none (no result: D2 PAM-1, D2 ag-2, D2 antagonist)
Cc1ccccc1-c1nc(CN(Cc2c(C)nn(C)c2C)C2CC2)c(C)o1	D2 antagonist 30
CC(C)NC(=O)C1CCCN(S(=O)(=O)c2ccc3c(ccn3C)c2)C1 (centres undefined)	none (no result: D2 PAM-1, D2 ag-2, D2 antagonist)
S=C(Nc1cccc(Cl)c1Cl)NC1CCN(Cc2ccccc2)CC1	D2 antagonist 71.1
O=c1[nH]cnc2nc(-c3ccccc3)c(-c3ccccc3)nc12	D2 PAM-2 45.3
CCC(CNc1cc(OC)cc2cccnc12)NC1CCCCC1 (centres undefined)	D2 antagonist 47.1
COc1ccc(N2CCN(C(=O)CSc3nnnn3C3CC3)CC2)cc1	D2 antagonist 32
NC(N)=N/N=C/c1ccc(OS(=O)(=O)c2ccccc2)cc1	D2 antagonist 30
Cc1ccccc1S(=O)Cc1ccc(C(=O)NC2CCN(Cc3ccccc3)CC2)o1 (centres undefined)	D2 antagonist 43.9
CN1CCN(/C=N/c2sc3c(c2C#N)CCCCC3)CC1	none
O=c1cc(CN2CCN(c3ccccc3)CC2)nc2scc(-c3ccccc3)n12	D2 ag-2 inconclusive
COCCCn1c(=O)c2sccc2n(Cc2cccc(F)c2)c1=O	none
CC1C(=O)N(Cc2cn(CCC3OCCCO3)nn2)CCS(=O)(=O)N1Cc1ccc(-c2ccc(Cl)c(Cl)c2)cc1 (centres undefined)	none (no result: D2 ag-1, D2 PAM-2, D2 antagonist)
COc1cc(Oc2nc(C(F)(F)F)nc3ccccc23)ccc1C=O	none
CC(C)NC(=O)Cn1nc(N2CCN(c3ccccc3)CC2)ccc1=O	none (no result: D2 PAM-1, D2 PAM-2, D2 ag-2, D2 antagonist)
COc1ccc(Cc2noc(-c3ccccc3)n2)cc1OC	D2 antagonist 33
Cc1c(-n2cc(C(=O)c3cc(F)ccc3O)cc(C#N)c2=O)c(=O)n(-c2ccccc2)n1C	none (no result: D2 PAM-2)
Cc1coc2c1c(C)cc1oc(=O)c(Cc3ccccc3)c(C)c12	D2 antagonist 42.8
CN1CCN(C(c2ccccc2)c2ccc(Cl)cc2)CC1 (centres undefined)	none (no result: D2 ag-1, D2 PAM-2, D2 antagonist)
CCOC(=O)C1CCCN(c2oc(-c3ccc(F)cc3)nc2C#N)C1 (centres undefined)	D2 antagonist 35.1
O=CNc1c(Br)cc2c(c1Br)Cc1cc(Br)ccc1-2	none (no result: D2 ag-1, D2 PAM-2, D2 antagonist)
CCCOc1ccc(C(=O)Nc2cc3nn(-c4ccc(CC)cc4)nc3cc2C)cc1	none (no result: D2 PAM-1, D2 ag-2, D2 antagonist)
CCc1ccc(NC(=O)c2cc(-c3ccco3)on2)cc1	D2 PAM-2 53
CN1CCN(CCCN2c3ccccc3Sc3ccc(C(F)(F)F)cc32)CC1	D2 antagonist 79.1
CCOc1cc(/C=N/NC(=O)c2cccnc2)ccc1O	D2 antagonist 31.4
CC(=O)N1CCN(CC(=O)Nc2sccc2C#N)CC1	none
CN(/N=C/c1cc([N+](=O)[O-])ccc1O)c1ccccc1	none
CC(=O)Nc1ccc2c(c1)nc(CN1CCCC1)n2C	none
COc1ccc(C(=O)Nc2ccc(C(=O)OCC(=O)c3cccc4ccccc34)cc2)cc1	D2 antagonist 76
CC(=O)NC(c1cccc(F)c1)c1nc(-c2ccccc2C)cs1 (centres undefined)	none (no result: D2 ag-1, D2 PAM-2, D2 antagonist)
CCOc1ccc(NC(=O)CN2CCN(CC(=O)Nc3ccc(OC)cc3OC)CC2)cc1	D2 antagonist 32
COc1cc2c(cc1OC)[C@@H]1Cc3ccc(OC)c(OC)c3CN1CC2	D2 antagonist 57.2
Cc1ccc(CSc2nc3ccccc3c(=O)n2C)cc1	D2 antagonist 34
COc1ccc(C2C=C(c3ccccc3)Nc3nc(NC(=O)/C=C/c4ccc(Cl)cc4)nn32)cc1 (centres undefined)	none (no result: D2 PAM-1, D2 ag-2, D2 antagonist)
COc1ccc(OC)c(-c2cc(C(=O)Nc3cc(C)on3)no2)c1	D2 antagonist 38
O=C(NCc1ccccc1)C(=O)NCC(c1ccco1)N1CCN(c2ccccc2F)CC1 (centres undefined)	none
CC1(C(=O)NC2CCN(Cc3ccccc3)CC2)CCN1Cc1ccc(OC(F)(F)F)cc1 (centres undefined)	none (no result: D2 ag-1, D2 PAM-2, D2 antagonist)
CC(C)(C)c1cc(OC(=O)c2ccncc2)ccc1O	D2 PAM-1 69.4 (no result: D2 ag-1, D2 antagonist)
Cc1cc(Nc2ccccc2)c2c([N+](=O)[O-])cc(C)c(C)c2n1	D2 PAM-2 39
